PI4K2A block: qHTS for small molecular inhibitors of PI4K2A; 0.13% of 420,000 active; Phosphatidylinositol 4-kinase type 2-alpha (Homo sapiens), Q9BTU6; AID 1346378, 2018; purified PI4K2A, ADP-Glo luminescence, 1 h; stronger effect = lower value; activity change, negative = inhibition, % at 76.9 µM; in the data active = activity change below about -50%; inconclusive = mostly about -30% to -49%
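In this quantitative HTS, ADP production by PI4K2A was quantified luminescently after 1 h at ambient temperature; 100 microM adenosine served as plate-quality control.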
Akt phos inh: HTS Assay for Inhibitors of Akt Phophorylation: Primary Screen | Neuro2A IGF-stimulated pAkt S473 HTRF, 20 min; stronger effect = lower value | 0.32% of 360,000 active | activity change, % for hits at 50 µM; in the data active = activity change below about -80%; inconclusive = mostly about -51% to -80%
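Neuro2A cells in DMEM with 0.5% FBS, overnight at 37 deg C, given compound at single 50 µM final, then IGF (6 nM final) for 20 min at 37 deg C. Lysed; phospho-Akt Ser473 by HTRF after 24 h, 665/615 ratio.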
RGS4 inh: Inhibitors of Regulator of G Protein Signaling (RGS) 4: qHTS; Regulator of G-protein signaling 4 (Homo sapiens), P49798; Transcreener GDP fluorescence polarization, RGS4-accelerated GTP hydrolysis; Potency, µM (highest dose often 114 µM), usual class: inhibitors; 0.039% of 390,000 active; AID 504845, 2011; active = well fitted inhibition curve with a large enough effect; inconclusive = small, poorly fitted or top-dose-only effect; inactive = no such curve, though single readings can be large or run the other way; note: nearly all actives have a fitted effect of over 75% in size
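MLSMR compounds (23 nl, pin-transferred) preincubated 10 min at room temperature with a 500nM (2x) first reagent, then RGS4 at 900nM (2x) plus Transcreener GDP mix added; fluorescence polarization (620/688 nm) read before and after 90 min at 30 °C.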
LDHA inh: qHTS assay for inhibitors of human lactate dehydrogenase; purified LDHA, NADH/diaphorase-resazurin fluorescence; stronger effect = lower value; 0.15% of 480,000 active; AID 1347041, 2019; activity change, % (values are at about 110 or 230 µM); in the data active = activity change below about -30%; inconclusive = mostly about -25% to -30%
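Resorufin fluorescence (ex540/em590), read at 0 and 20 min after diaphorase/resazurin addition, reports the NADH left after a 5 min room-temperature reaction of 2 nM human LDH5 with 0.06 mM NADH and 0.2 mM pyruvate.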
D3 antag: qHTS of D3 Dopamine Receptor Antagonist: qHTS | D3R cells, DiscoveRx beta-arrestin luminescence, antagonist mode; stronger effect = lower value | max response, negative = inhibition, % | 2.5% of 360,000 active; in the data active = max response below about -50%; inconclusive = no clear call, values can overlap the other calls
Target sequence (P35462 whole entry, looked up): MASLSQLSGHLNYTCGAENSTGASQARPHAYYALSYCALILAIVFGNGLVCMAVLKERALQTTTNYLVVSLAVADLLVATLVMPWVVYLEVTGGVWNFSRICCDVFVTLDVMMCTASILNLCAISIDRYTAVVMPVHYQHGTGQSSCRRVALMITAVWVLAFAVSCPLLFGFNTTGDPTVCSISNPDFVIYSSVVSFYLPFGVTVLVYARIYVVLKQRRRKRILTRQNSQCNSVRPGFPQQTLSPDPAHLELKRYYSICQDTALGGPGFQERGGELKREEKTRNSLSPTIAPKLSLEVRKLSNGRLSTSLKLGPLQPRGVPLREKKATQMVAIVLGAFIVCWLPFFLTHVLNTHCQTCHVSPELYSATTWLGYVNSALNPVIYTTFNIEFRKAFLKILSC
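Cells expressing the human receptor were seeded at 1500 cells/well, incubated overnight at 37 degrees C in 5% CO2, then exposed to library compounds with dopamine controls for 90 minutes at 37 degrees C before luminescent detection.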
D3 ag: qHTS of D3 Dopamine Receptor Agonist: qHTS; D(3) dopamine receptor (Homo sapiens), P35462; D3R DiscoveRx beta-arrestin cells, luminescence, 90 min; max activation, %; 0.58% of 410,000 active; in the data active = max activation above about 30%
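Agonist mode: compounds and dopamine controls were applied to plated cells for 90 min at 37 degrees C after an overnight attachment at 1500 cells/well. Luminescent read-out followed 30 - 60 minutes at room temperature with DiscoveRx detection reagent.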
Each line names hits and unclear results; the compound was inactive in the other large screens. Compounds with a hit are over-represented: about 2.8% of the library has one in this group of screens.

O=C(CN(Cc1ccco1)C1CC1)NC1CCCC1	none (no result: PI4K2A block, Akt phos inh, RGS4 inh, D3 antag, D3 ag)
CCCNC(=O)C1(C)CCN(CCOc2ccc(Cl)cc2)C1 (configuration not stated)	D3 antag -72.0 (no result: RGS4 inh)
Cc1cc(-n2c(=O)c3sccc3n(CC(=O)NC3CCCCC3)c2=O)ccc1F	none (no result: PI4K2A block, Akt phos inh, RGS4 inh, D3 antag, D3 ag)
Cc1ccc(CN2CC(N3CCN(C)CC3)CS2(=O)=O)cc1 (configuration not stated)	D3 antag -67.6 (no result: RGS4 inh)
N#CCCCSc1ccc2c(c1)OCCCO2	none (no result: PI4K2A block, Akt phos inh, RGS4 inh, D3 antag, D3 ag)
COc1ccccc1C(C)NC(=O)c1n[nH]c(=O)c2ccccc12 (configuration not stated)	none (no result: PI4K2A block, Akt phos inh, RGS4 inh, D3 antag, D3 ag)
C1COCCNCCOCCOCCOCCN1	none
CCC(C)NC(=O)CC(NS(=O)(=O)c1ccc(Cl)cc1)c1ccco1 (configuration not stated)	D3 antag -53
CC1CCCC(NC(=O)c2ccc(F)cc2F)C1C (configuration not stated)	none (no result: PI4K2A block, Akt phos inh, RGS4 inh, D3 antag, D3 ag)
CCOC(=O)C1CCN(Cc2cn[nH]c2-c2ccccc2)CC1	D3 antag -66
Cc1nn(C)c(C)c1NC(=O)CSc1nc(Cc2ccccc2)nc2c1cnn2-c1ccccc1	none
CCN(c1ccccc1)S(=O)(=O)c1ccc(NC(=O)c2nc(S(C)(=O)=O)ncc2Cl)cc1	RGS4 inh inconclusive, D3 antag -93
COc1ccccc1NC(=O)C1=C(C)Nc2nc(SC)nn2C1c1ccccc1OC (configuration not stated)	none (no result: PI4K2A block, Akt phos inh, RGS4 inh, D3 antag, D3 ag)
CNC(=O)c1nnsc1S(=O)(=O)c1ccc(Cl)cc1	RGS4 inh inconclusive, D3 antag -110.0
CC(C)Cc1cc(-c2nn3c(-c4ccccn4)nnc3s2)n(C)n1	none (no result: PI4K2A block, Akt phos inh, RGS4 inh, D3 antag, D3 ag)
CNC(=O)c1ccc(-c2nc(CN3CCN(C(=O)Nc4ccc(C(=O)OC)cc4)CC3)c(C)o2)cc1	none (no result: PI4K2A block, Akt phos inh, RGS4 inh, D3 antag, D3 ag)
O=S1(=O)C=C[C@@H](COCc2ccccc2)N1Cc1ccc(Br)cc1	D3 antag -50.8 (no result: RGS4 inh)
COC(=O)c1ccc(CSc2nc3c(cnn3-c3ccc(C)cc3)c(=O)[nH]2)o1	D3 ag 35
CCC1CCCCN1C(=O)Cn1c(=O)n(-c2ccc(F)c(C)c2)c(=O)c2sccc21 (configuration not stated)	LDHA inh -39 (no result: PI4K2A block, Akt phos inh, RGS4 inh, D3 antag, D3 ag)
O=C(Nc1ccc(OCc2ccccc2)cc1)Nc1nnc([C@H]2C[C@H](O)[C@@H](CO)O2)s1	D3 antag -53 (no result: RGS4 inh)
O=C(CCOc1ccccc1)Nc1ccnn1C1CCN(CCc2ccccc2)CC1	D3 antag -52
CCOC(=O)C1CCN(Cc2cccc(OC)c2)CC1	none
O=C(O)c1ccc(Nc2nc3ccc(Cl)cc3[nH]2)cc1	D3 antag -54
CN1CCCC1CCOC(C)(c1ccccc1)c1ccc(Cl)cc1 (configuration not stated)	D3 antag -101 (no result: D3 ag)
Cc1ccc(C)c(NC(=S)Nc2cccc3cnccc23)c1	PI4K2A block -55.4, RGS4 inh inconclusive
O=Cc1ccc(-c2cccs2)s1	none
O=C(Nc1cccc(F)c1)Nc1nnc([C@@H]2C[C@H](O)[C@@H](CO)O2)s1	none (no result: RGS4 inh)
NNc1nc(Nc2ccccc2)nc(Nc2ccccc2)n1	D3 antag -52
CCOC(=O)c1c(C)[nH]c(C(=O)OCc2ccccc2)c1C	none
CN(CC(=O)N1CCc2ccccc21)S(=O)(=O)c1ccc(Cl)cc1	none
Oc1ccccc1CNc1nc2ccccc2n1CCN1CCCCC1	D3 antag -74
CCn1c(CN2CCC(C)CC2)nc2cc(NC(=O)c3ccc([N+](=O)[O-])cc3)ccc21	D3 ag 60 (no result: Akt phos inh, D3 antag)
CCOC(=O)C1CCN(Cc2ccc3ccccc3c2)CC1	D3 antag -75
Cc1ccc(SCc2ccc(C(=O)Nc3ccc(C)cc3C)cc2)cc1	none (no result: PI4K2A block, Akt phos inh, RGS4 inh, D3 antag, D3 ag)
